Data published in PubChem BioAssay (Tox21).
Records with an inconclusive call do not appear. Where a call stands in place of a potency, no number is given. Calls of active or inactive are those of the source. Calls follow the shape of the dose curve; as a rule, active = well fitted inhibition curve with a large enough effect in the repeat runs; inconclusive = weak or mixed curves; inactive = no such curve, though single readings can be large or run the other way.

Biological target: Cytochrome P450 3A4 (Homo sapiens) (UniProt P08684)
Assay: Cytochrome P450 Family 3 Subfamily A Member 4 (CYP3A4) small molecule antagonists: luciferase reporter qHTS assay (AID 1671201); also: nearly all actives have a fitted effect of over 50% in size
Settings: P450-Glo CYP3A4 enzyme, luciferin luminescence, 1 h; series mostly up to 115 µM
Source text: National Center for Advancing Translational Sciences [NCATS]
U.S. Environmental Protection Agency [EPA]
National Institutes of Environmental Health Sciences [NIEHS]
National Toxicology Program [NTP]
U.S. Food and Drug Administration [FDA]
Cytochrome P450 (CYP) enzymes are membrane-bound hemeproteins that play a key role in metabolism of drugs and xenobiotics. Evaluation of the effect of chemicals on CYP isozymes is useful to minimize the adverse drug reactions and toxicities in drug development process. Tox21 chemicals were tested for their effect on CYP enzyme activities by using P450-Glo (TM) screening systems (Promega Corporation, Madison, WI). These systems provide a luminescent method containing proluciferin substrates and are converted to luciferin products by CYP isozymes. The luciferin products formed are detected with a luciferin detection reagent, and the amount of light produced is proportional to CYP activity. P450-Glo (TM) CYP3A4 screening system (Catalog. No. V9910) was used to detect the compounds that interfere in CYP3A4 activity. The positive control compound used for CYP3A4 assay is ketoconazole (Sigma-Aldrich, St. Louis, MO).
Tox21 Assay Protocol Summary:
Two ul of enzyme-substrate mix was dispensed into medium binding white/solid 1536-well plates (Greiner Bio-One North America Inc., Monroe, NC) using a BioRaptr Flying Reagent Dispenser (FRD, Beckman Coulter, Brea, CA). Compounds dissolved in DMSO and positive control (ketoconazole) were transferred to the assay plates at 23 nl using a Pintool station (Wako, San Diego, CA). The assay plates were incubated at room temperature for 10 min. Then 2 ul of NADPH regeneration solution was added to each well of the assay plates using an FRD and incubated at room temperature for 1 h. The reaction was stopped by adding 4 ul of detection reagent using an FRD and after 20 min incubation at room temperature the luminescence signal was measured using a ViewLux plate reader (Perkin Elmer, Shelton, CT). Data were expressed as relative luminescence units.
Potency is read from the fitted curve at half-maximal effect.

Sequence of Cytochrome P450 3A4 (Homo sapiens) (P08684 whole entry, looked up): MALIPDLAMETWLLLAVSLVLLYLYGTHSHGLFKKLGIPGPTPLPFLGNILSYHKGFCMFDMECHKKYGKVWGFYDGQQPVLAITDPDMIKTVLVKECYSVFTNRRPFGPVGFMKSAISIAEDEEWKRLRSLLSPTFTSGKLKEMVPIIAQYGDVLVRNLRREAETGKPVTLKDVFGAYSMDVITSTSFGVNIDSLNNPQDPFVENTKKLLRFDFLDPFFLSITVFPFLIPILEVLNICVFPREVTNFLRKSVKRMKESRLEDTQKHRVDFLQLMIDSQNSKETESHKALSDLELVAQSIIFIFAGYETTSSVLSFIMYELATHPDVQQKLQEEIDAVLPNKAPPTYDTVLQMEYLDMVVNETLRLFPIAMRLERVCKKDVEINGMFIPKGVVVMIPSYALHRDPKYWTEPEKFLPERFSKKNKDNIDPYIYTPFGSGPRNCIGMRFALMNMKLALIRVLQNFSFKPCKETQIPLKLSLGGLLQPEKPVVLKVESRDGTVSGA

| Structure (SMILES) | Potency |
| --- | --- |
| CC(C)C/C=C(\C=O)c1ccccc1 | 35.6 µM (active) |
| C=CC(O)CCCCC (stereo not given) | inactive |
| CCC(C)CCCC(C)(C)O (stereo not given) | inactive |
| CC/C=C/CCO | inactive |
| O=C(O)c1ccccc1-n1cc(C(=O)O)c(=O)c2cc(Nc3c(F)cc(F)cc3Cl)c(Cl)cc21 | inactive |
| CC1(C)C(=O)NC(=O)N1CO | inactive |
| O=C(O)c1ccc2cc(O)ccc2c1 | inactive |
| CCCCCCCCC(=O)OCC(C)OC(=O)CCCCCCCC (stereo not given) | inactive |
| O=C1c2ccccc2C(=O)C1c1ccc2ccccc2n1 | 1.77 µM (active) |
| C1CCN(CN2CCCCC2)CC1 | inactive |
| CCCc1ccc(OC)cc1 | inactive |
| O=Cc1ccc(Cl)c([N+](=O)[O-])c1 | 71 µM (active) |
| N#Cc1ccc(CC(=O)c2cccc(C(F)(F)F)c2)cc1 | inactive |
| O=[N+]([O-])c1ccc(Cl)cc1Cl | inactive |
| CCOc1cc(OCC)c(C(C)=O)cc1OCC | 35 µM (active) |
| C=C(C)C(=O)OCCCCCCCCCCOC(=O)C(=C)C | inactive |
| CCCCC(CC)COCCC#N (stereo not given) | inactive |
| CCC[Si](OC)(OC)OC | inactive |
| O=C(O)c1cccc(C(=O)O)c1C(=O)O | inactive |
| Cc1ccc(S(=O)(=O)NC(=O)NC2CCCC2)cc1 | inactive |

| Structure (SMILES) | Potency |
| --- | --- |
| C/C(=C\C(C)CC(C)CC(C)C)C1CC(=O)OC1=O (stereo not given) | inactive |
| Nc1nc(Cl)nc2c1ncn2[C@H]1C[C@H](O)[C@@H](CO)O1 | inactive |
| CC(=O)Oc1cccc2c1C(=O)c1c(OC(C)=O)cc(C(=O)O)cc1C2=O | inactive |
| NC(=O)c1ccccc1C(N)=O | 63.5 µM (active) |
| CS(C)=O | inactive |
| CCOC(OCC)OCC | inactive |
| CC/C=C\CCO | inactive |
| Nc1ccc(F)cc1F | inactive |
| Cc1cc(C)c(C)c(O)c1 | inactive |
| C=CC(=O)OCCCCCCCCCC | inactive |
| CCCCOC(=O)C(C)Oc1ccc(Oc2ccc(C(F)(F)F)cn2)cc1 (stereo not given) | inactive |
| Clc1nc2ccccc2nc1Cl | inactive |
| O=C(Nc1ccccc1)c1cc([N+](=O)[O-])ccc1Cl | 35.6 µM (active) |
| CC(CC(C#N)(c1ccccc1)C(C)C)N(C)C (stereo not given) | 6.92 µM (active) |
| Cc1cccc(C)c1NC(=O)CN1CCCC1 | inactive |
| CC(C)CC(C)(C)C | 32.9 µM (active) |
| COC(=O)C(C)(C)C | inactive |
| C/C=C1\[C@H]2C=C(C)C[C@]1(N)c1ccc(=O)[nH]c1C2 | inactive |
| O=C(Cl)c1ccc(F)c(Cl)c1 | inactive |
| CCCCCCCCNC | inactive |
